An excerpt weighted towards active compounds, which were near 1.8% of everything screened.
Jurkat NFkB inh: inhibitors of induced NF-kB luciferase reporter, primary screen, TCR NF-kB activation inhibitor project, cell-based, luminescence, uHTS; Jurkat, PMA/ionomycin-induced NF-kB luciferase reporter; inhibition, % at 4 µM; hit rate 0.53% among 330,000; AID 435003, 2010; in the data active = inhibition above about 50%
697 NFkB inh: inhibitors of PMA/ionomycin-induced NF-kB reporter, 697 cells, primary screen, B-cell NF-kB inhibitor project, cell-based, luminescence, uHTS. 697 B-cell NF-kB luciferase reporter, 16 h. inhibition, % at 4 µM. hit rate 0.33% among 330,000; in the data active = inhibition above about 35%
Beta cell apopt: inhibitors of cytokine-induced beta cell apoptosis, primary screen, luminescence; INS-1E cytokine-induced death, ATP luminescence, 48 h; percent of positive-control rescue, neutral wells zero; protection from apoptosis, % (concentration not given with the values); hit rate 0.8% among 300,000; AID 435005, 2010;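 active = Every replicate reaches about 75%, or at least half do and their mean reaches it too, limit read from the data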;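 note: 0% = cytokine-treated negative control wells and 100% = positive control rescue; higher means more ATP so stronger rescue from cytokine killing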
Gli-Sufu block: Gli-Sufu pathway antagonists, primary screen, luciferase luminescence, Sufu-KO-LIGHT cells, uHTS; inhibition, % at 5 µM; AID 588413, 2011; hit rate 0.74% among 340,000; Sufu-KO-LIGHT fibroblasts, Gli luciferase reporter luminescence;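 active = inhibition above about 55%, limit read from the data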;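 note: 0% = DMSO-treated cells and 100% = wells with medium but no cells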
Gli-Sufu confirm: Gli-SUFU pathway antagonists, confirmation, single concentration, luciferase luminescence, Sufu-KO-LIGHT cells. shares compounds with Gli-Sufu block. Gli luciferase reporter. inhibition, % at 5 µM. hit rate 40% among 2,500. AID 602428, 2012;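 active = mean inhibition at 5 µM reaching about 45%, limit read from the data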;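 note: plate controls were DMSO-treated cells for no effect and wells lacking cells for full effect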
SufuKO cytotox: cytotoxicity in Sufu-KO-LIGHT cells, confirmation, cytotoxicity control for Gli-SUFU antagonist project, cell-based, ATP luminescence, single concentration | shares compounds with Gli-Sufu block | cytotoxicity, % at 5 µM | hit rate 32% among 2,500 | AID 651994, 2013;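 active = mean cytotoxicity at 5 µM above about 25%, limit read from the data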;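 note: cells exposed to compound overnight for roughly 16 to 18 hours; plate controls were DMSO wells with cells for no effect and medium without cells for full effect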
Wnt3a cs: Wnt3a reporter signal inhibition, confirmation, counter-screen for Gli-SUFU antagonist project, Wnt-LIGHT cells, luminescence, single concentration; shares compounds with Gli-Sufu block; Wnt3a-driven luciferase reporter; inhibition, % at 6.25 µM; hit rate 20% among 2,500; AID 651995, 2013;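 active = mean inhibition above about 25%, limit read from the data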
The depositor's hits bear a star; . = no result shown.

SMILES | Jurkat NFkB inh | 697 NFkB inh | Beta cell apopt | Gli-Sufu block | Gli-Sufu confirm | SufuKO cytotox | Wnt3a cs
COc1cc(C(=O)NC2CCCc3c2cnn3-c2ccccc2F)cc(OC)c1OC (stereo not drawn) | 27 | -35 | 20 | 61* | 48* | 34* | 13
CCN(C(=O)CN1C(=O)COc2ccc(S(=O)(=O)N3CCOCC3)cc21)c1ccc(OC)cc1 | -11 | -22 | -1 | 52 | 11 | 13 | -24
Cc1nn(Cc2ccccc2)c(C)c1NC(=O)CCCn1nc([N+](=O)[O-])c(Cl)c1C | 7 | 12 | 3 | 54 | 16 | 13 | -31
C/C(=C\C(=O)c1ccc(Br)cc1)NNC(=O)c1ccccc1 | -2 | 27 | . | 54 | 9 | 6 | -4
N#Cc1ccc(Sc2nc3ccccc3[nH]2)cc1C#N | 2 | 1 | -7 | 92* | 24 | -5 | -1
CC(C)Cn1c(N)c(C(=O)COC(=O)C2Cc3ccccc3CN2S(C)(=O)=O)c(=O)n(C)c1=O (stereo not drawn) | 13 | -1 | 27 | 56* | 61* | 31* | 8
O=[N+]([O-])c1nn(-c2cccc(Cl)c2)n(O)c1=NCc1cccnc1 | -10 | -23 | 2 | 0 | . | . | .
O=S(=O)(Nc1ccon1)c1ccc(Br)cc1 | 10 | 1 | . | -6 | . | . | .
